# Reference: PubChem BioAssay (NCATS)
# Inconclusive results are not listed. A call without a number means that no potency is given here. Values without a mark were called inactive. The source made the active and inactive calls. Calls follow the shape of the dose curve; as a rule, active = well fitted curve in the direction sought with a large enough effect; inconclusive = small, poorly fitted or top-dose-only effect, or another doubt; inactive = no such curve, though single readings can be large; an effect the other way counts as inactive or inconclusive.
# Tests used:
# [1] = system: KB-3-1; assay: Cytotoxic Profiling of Annotated Libraries Using Quantitative High-Throughput Screening (AID 1296008); conditions: Five cell lines viability, CellTiter-Glo ATP luminescence, 48-72 h; max response: hits give low values; also: nearly all actives have a fitted effect of over 60% in size
# Procedure, shortened: (§1)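 Cells exposed to compounds for 48 or 72 hr at 37 degrees Celsius. Viability read as ATP-coupled luminescence with CellTiter-Glo after 10 min at room temperature.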
# [2] = system: NIH3T3; assay: as above; conditions: Five cell lines viability, CellTiter-Glo ATP luminescence, 48-72 h; max response: hits give low values
# Procedure, shortened: as §1
# [3] = system: MCC-13; assay: qHTS assay to identify novel small-molecules to repurpose for Merkel cell carcinoma treatment (AID 1296009); conditions: MCC and control cell lines, CellTiter-Glo viability, 72 h; series mostly up to 46 µM; also: nearly all actives have a fitted effect of over 60% in size
# Procedure, shortened: (§2)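 CellTiter-Glo luminescence after 72 hr compound exposure at 37 degree celsius gave cell viability. Libraries NPC and MIPE were run as 8- and 11-point dose responses; RLUs normalized to DMSO (negative) and no-cell (cytotoxicity) controls.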
# [4] = system: MCC-26; assay: as above; conditions: MCC and control cell lines, CellTiter-Glo viability, 72 h; series mostly up to 46 µM
# Procedure, shortened: as §2
# [5] = system: MKL-1; assay: as above; conditions: MCC and control cell lines, CellTiter-Glo viability, 72 h; series mostly up to 46 µM
# Procedure, shortened: as §2
# [6] = system: MKL-2; assay: as above; conditions: MCC and control cell lines, CellTiter-Glo viability, 72 h; series mostly up to 46 µM
# Procedure, shortened: as §2
# [7] = system: UISO; assay: as above; conditions: MCC and control cell lines, CellTiter-Glo viability, 72 h; series mostly up to 46 µM
# Procedure, shortened: as §2
# [8] = system: WaGa; assay: as above; conditions: MCC and control cell lines, CellTiter-Glo viability, 72 h; series mostly up to 46 µM
# Procedure, shortened: as §2
# [9] = system: C33A; assay: Primary qHTS to identify gynecologic anti-cancer compounds using libraries of approved drugs and bioactive compounds (AID 1345084); conditions: Gynecologic cancer cell panel viability, ATPlite luminescence, 48 h; series mostly up to 57.5 µM; also: nearly all actives have a fitted effect of over 55% in size
# Procedure, shortened: (§3)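 ATP-based viability (ATPlite), 1,000 cells/well, 16 h pre-incubation, 48 h compound at 37 C, 5% CO2, 15 min RT before read.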
# [10] = system: CAOV3; assay: as above; conditions: Gynecologic cancer cell panel viability, ATPlite luminescence, 48 h; series mostly up to 57.5 µM
# Procedure, shortened: as §3
# [11] = system: CASKI; assay: as above; conditions: Gynecologic cancer cell panel viability, ATPlite luminescence, 48 h; series mostly up to 57.5 µM
# Procedure, shortened: as §3
# [12] = system: Es-2; assay: as above; conditions: Gynecologic cancer cell panel viability, ATPlite luminescence, 48 h; series mostly up to 57.5 µM
# Procedure, shortened: as §3
# [13] = system: HeLa; assay: as above; conditions: Gynecologic cancer cell panel viability, ATPlite luminescence, 48 h; series mostly up to 57.5 µM
# Procedure, shortened: as §3
# [14] = system: Hek293T; assay: as above; conditions: Gynecologic cancer cell panel viability, ATPlite luminescence, 48 h, control line for the selectivity index; series mostly up to 57.5 µM
# Procedure, shortened: as §3
# [15] = system: JEG-3; assay: as above; conditions: Gynecologic cancer cell panel viability, ATPlite luminescence, 48 h; series mostly up to 57.5 µM
# Procedure, shortened: as §3
# [16] = system: HaCat; assay: Cytotoxic Profiling of Annotated Libraries Using Quantitative High-Throughput Screening (AID 1296008); conditions: Five cell lines viability, CellTiter-Glo ATP luminescence, 48-72 h; max response: hits give low values; also: nearly all actives have a fitted effect of over 60% in size
# Procedure, shortened: as §1
# [17] = system: HACAT; assay: qHTS assay to identify novel small-molecules to repurpose for Merkel cell carcinoma treatment (AID 1296009); conditions: MCC and control cell lines, CellTiter-Glo viability, 72 h; at 44.8 µM (top of the series) unless noted; also: nearly all actives have a fitted effect of over 60% in size
# Procedure, shortened: as §2
# Potency is read from the fitted curve at half-maximal effect.
structure (smiles),measurement,setting,value
CCCCOC(=O)c1ccccc1C(=O)OCc1ccccc1,max response,[1],-13.6%
same,max response,[2],-6.85%
same,Potency,[3],inactive
same,Potency,[4],inactive
same,Potency,[5],inactive
same,Potency,[6],inactive
same,Potency,[7],inactive
same,Potency,[8],inactive
same,Potency,[9],inactive
same,Potency,[10],inactive
same,Potency,[11],inactive
same,Potency,[12],inactive
same,Potency,[13],inactive
same,Potency,[14],inactive
same,Potency,[15],inactive
CCCCCC[C@H]1C(=O)O[C@H](C)[C@H](NC(=O)c2cccc(NC=O)c2O)C(=O)O[C@@H](C)[C@@H]1OC(=O)CC(C)C,max response,[16],-16%
same,Potency,[4],inactive
same,Potency,[6],4.69 µM (active)
CCCN1CCC[C@H](c2cccc(O)c2)C1,max response,[1],0.305%
O=C(O)COc1nc(Cl)c(Cl)cc1Cl,max response,[1],-16.3%
same,max response,[2],-4.26%
same,Potency,[3],inactive
same,Potency,[4],inactive
same,Potency,[5],inactive
same,Potency,[6],inactive
same,Potency,[7],inactive
same,Potency,[8],inactive
same,Potency,[9],inactive
same,Potency,[11],inactive
same,Potency,[12],inactive
same,Potency,[13],inactive
same,Potency,[14],inactive
same,Potency,[15],inactive
COCCOCCO,max response,[1],-8.22%
same,max response,[2],2.23%
same,Potency,[3],inactive
same,Potency,[4],inactive
same,Potency,[5],inactive
same,Potency,[6],inactive
same,Potency,[7],inactive
same,Potency,[8],inactive
same,Potency,[9],inactive
same,Potency,[10],inactive
same,Potency,[11],inactive
same,Potency,[12],inactive
same,Potency,[13],inactive
same,Potency,[14],inactive
same,Potency,[15],inactive
N=c1c2c(-c3ccccc3)c(-c3ccccc3)n(Cc3ccccc3)c2ncn1C1CCC(O)CC1 (stereo not drawn),max response,[16],-23%
same,max response,[2],-14.3%
same,Potency,[4],inactive
same,Potency,[5],18.7 µM (active)
same,Potency,[6],14.8 µM (active)
same,Potency,[7],3.72 µM (active)
same,Potency,[8],2.64 µM (active)
CCCN(CCC)c1c([N+](=O)[O-])cc(S(N)(=O)=O)cc1[N+](=O)[O-],Potency,[16],68.6 µM (active)
same,max response,[1],-9.77%
same,Potency,[3],24.3 µM (active)
same,Potency,[5],24.3 µM (active)
same,Potency,[6],21.7 µM (active)
same,Potency,[7],21.7 µM (active)
same,Potency,[9],35.5 µM (active)
same,Potency,[15],inactive
NC(=O)CN1CC(O)CC1=O (stereo not drawn),max response,[1],3.82%
c1ccc(C2(c3ccccc3)CC2C2=NCCN2)cc1 (stereo not drawn),max response,[1],-1.25%
CCNC(=O)C[C@@H]1N=C(c2ccc(Cl)cc2)c2cc(OC)ccc2-n2c(C)nnc21,max response,[16],-10.8%
same,Potency,[2],1.84 µM (active)
same,Potency,[3],inactive
same,Potency,[6],1.66 µM (active)
same,Potency,[8],5.9 µM (active)
same,Potency,[9],inactive
same,Potency,[10],inactive
same,Potency,[11],inactive
CO[C@H]1CCC(O[C@H]2C[C@H]([C@]3(C)CC[C@]4(C[C@H](O)[C@@H](C)[C@@H]([C@@H](C)C=C(C)C(=O)[C@H](C)C[C@H](C)C(=O)O)O4)O3)O[C@]3(O[C@@H]([C@H]4O[C@@](O)(CO)[C@H](C)C[C@H]4C)C[C@H]3C)[C@H]2C)O[C@H]1C (stereo partly drawn),max response,[16],-21.4%
same,Potency,[4],inactive
same,Potency,[5],0.935 µM (active)
same,Potency,[6],0.662 µM (active)
same,Potency,[8],0.935 µM (active)
CC(C)NC(C)Cc1ccc(I)cc1 (stereo not drawn),max response,[1],2.96%
C#C[C@]1(O)C=C[C@@H]2[C@@H]3CCC4=CC(=O)CC[C@@H]4[C@H]3CC[C@@]21CC,outcome,[16],inactive
same,max response,[2],-5.86%
same,outcome,[17],inactive
same,Potency,[3],inactive
same,Potency,[4],inactive
same,Potency,[5],inactive
same,Potency,[6],inactive
same,Potency,[7],inactive
same,Potency,[8],inactive
CN[C@@H]1Cc2cccc3[nH]c(=O)n(c23)C1,max response,[1],9.87%
same,max response,[2],3.1%
same,Potency,[3],inactive
same,Potency,[4],inactive
same,Potency,[5],inactive
same,Potency,[6],inactive
same,Potency,[7],inactive
same,Potency,[8],inactive
O=C(Nc1ccncc1)C(=O)c1cn(Cc2ccc(Cl)cc2)c2ccccc12,Potency,[1],46.9 nM (active)
same,Potency,[2],0.0526 µM (active)
